The values that follow come from PubChem BioAssay (EPA / NIEHS).

Results filed as inconclusive are left out. Activity calls are given as the source filed them. Rule for the calls: active = hit-call score of the fitted dose curve at least 0.9, where 1 is the maximum; inconclusive = response in the unintended direction; inactive = score below 0.9.

This test has as its target Cytochrome P450 2C19 (Homo sapiens) (UniProt P33261). Nature of the test: NVS_ADME_hCYP2C19: NovaScreen (NVS) CYP450-related Enzyme Activity (ADME) Assay for human CYP2C19 (AID 2283113).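 For AC50: potency for inhibition seen as loss of fluorescent signal.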 How it is done:
NVS_ADME_hCYP2C19 is a biochemical, single-readout assay that uses extracted gene-proteins from insect cells in a cell-free assay. Measurements were taken 1 hour after chemical dosing in a 96-well plate.NVS_ADME_hCYP2C19 is one of one assay component(s) measured or calculated from the NVS_ADME_hCYP2C19 assay. It is designed to make measurements of enzyme activity, a form of enzyme reporter, as detected with fluorescence intensity signals by Fluorescence technology.Data from the assay component NVS_ADME_hCYP2C19 was analyzed into 1 assay endpoint. This assay endpoint, NVS_ADME_hCYP2C19, was analyzed in the positive analysis fitting direction relative to Acetonitrile as the negative control and baseline of activity. Using a type of enzyme reporter, loss-of-signal activity can be used to understand changes in the enzymatic activity as they relate to the gene CYP2C19. Furthermore, this assay endpoint can be referred to as a primary readout, because this assay has produced multiple assay endpoints where this one serves a enzymatic activity function. To generalize the intended target to other relatable targets, this assay endpoint is annotated to the cyp intended target family, where the subfamily is xenobiotic metabolism.
Binding assays used specific radioligands (tritiated, iodinated) with non-radioactive competitive displacement ligands in agonist or antagonist protocols (as indicated) and various reference compounds and inhibitors to titrate specific binding to receptors and transporters. Most enzyme assays (CYPs, kinases, phosphatases, proteases, HDACs) used recombinant protein and specific substrates (fluorescence mostly, some colorimetric and radioactive) and inhibitors, followed by a biochemical separation of substrate and product. All assays for the biochemical HTS were initially run in duplicate at a single concentration (10 uM for CYP450 assays and 25 uM for all others). […] Each assay was run with positive and negative controls, and concurrent controls on every plate. The follow-up (secondary) screen tested active chemical-pairs in concentration series, as well as a few additional assays not tested in the primary screen, some selected negative inactives, and several cases re-run in the concentration series for confirmatory purposes.
Take `CC[C@H](c1ccc(O)cc1)[C@@H](CC)c1ccc(O)cc1`: the AC50 (as a rule, the concentration at which the activity in the assay is half-maximal) is 5.22 µM (active).
Regarding `ClC1=C(Cl)C(Cl)(Cl)C(Cl)=C1Cl`, the compound was classed as inactive.
The same measure, in the same setting: to `Cc1cc(C)c(O)c(C)c1` belongs “inactive”.
For `O=C(O)c1ccccc1C(c1ccc(O)cc1)c1ccc(O)cc1`, the AC50 is 5.38 µM (active).
With `O=C(O)Cc1cc(I)c(Oc2cc(I)c(O)c(I)c2)c(I)c1`, the call was inactive.
With `OCCC(F)(F)C(F)(F)C(F)(F)C(F)(F)C(F)(F)C(F)(F)F`, the AC50 is 6.15 µM (active).
Same read-out and setting: to `CCCCCCCCCCCCCCCS(=O)(=O)Oc1ccccc1` belongs 5 µM (active).
Regarding `CC1=C(/C=C/C(C)=C/C=C/C(C)=C/C(=O)O)C(C)(C)CCC1`, the result was inactive.
For `CC#C[C@]1(O)CC[C@H]2[C@@H]3CCC4=CC(=O)CCC4=C3[C@@H](c3ccc(N(C)C)cc3)C[C@@]21C`, the AC50 is 3.91 µM (active).
Still for that read-out and setting: to `CCCCC(CC)COC(=O)CCCCC(=O)OCc1ccccc1` (stereo not given) belongs 13.2 µM (active); to `CC[C@H](C)[C@@H](C(=O)O)n1sc2ccccc2c1=O`, 13.4 µM (active); to `CCC(=C(c1ccc(O)cc1)c1ccc(OCCN(C)C)cc1)c1ccccc1`, 3.91 µM (active).
`NC(=O)N1C(=O)C(C(=O)c2cc(Cl)cs2)c2cc(F)c(Cl)cc21` (stereo not given): the compound was classed as inactive.
In the case of `C#C[C@]1(O)CC[C@H]2[C@@H]3CCC4=CC(=O)CC[C@@H]4[C@H]3CC[C@@]21C`, the AC50 was 3.13 µM (active).
With `O=[N+]([O-])c1ccc(O)cc1`, the result was inactive.
For `CC(=O)NC1(c2cccc(F)c2)CCN(CC[C@@]2(c3ccc(Cl)c(Cl)c3)CN(c3ccccc3)C(=O)CO2)CC1`, the AC50 is 1.79 µM (active).
Same read-out and setting: to `Oc1cc2ccccc2c2ccccc12` belongs 0.872 µM (active).
With `COc1ccc([N+](=O)[O-])cc1N`, the compound was called inactive.
As to `CCCOc1sc(C(=O)N2CCC(c3cc(CN)ccc3F)CC2)c(C)c1Br`, the AC50 was 0.68 µM (active).
Same read-out and setting: to `NC(=O)N(O)[C@@H]1C=C[C@H](Oc2cccc(Oc3ccc(F)cc3)c2)C1` belongs 0.644 µM (active).
`Cc1oc(-c2ccccc2)nc1CCOc1ccc(C[C@H](Nc2ccccc2C(=O)c2ccccc2)C(=O)O)cc1`: the call was inactive.
As for `O=C(OCCOCCOC(=O)c1ccccc1)c1ccccc1`, the AC50 is 7.94 µM (active).
The same measure, in the same setting: to `Nc1cccc2c(N)cccc12` belongs 3.08 µM (active); to `Cc1cc(CCN2CCN(c3nsc4ccccc34)CC2)cc2c1NC(=O)CC2(C)C`, 4.35 µM (active).
Same read-out and setting: to `CCCCCCCCCCCCCC[N+](C)(C)C` belongs 2.73 µM (active).
